Values joined by “and” are separate entries in the source; they are usually repeats but may differ in a detail not shown here. Equal values may be shown once. In all, about 5,500 compounds went through this assay and about 2,000 (36%) were called active. Another 18% or so got no clear call; they are omitted. Rule as the data show it: active = normalized growth mostly below about 0.91 (no sharp cut-off); inconclusive = no clear call, values can overlap the other calls; inactive = mostly above about 0.92. This is one part of the list.
Experiment: chemical genetic growth profiling, strain panel (AID 1159580);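 also: tested at 20 µM; growth read once vehicle control cultures reached saturation at 30 °C; 1 = growth at the plate median or of vehicle wells; lower values mean less growth of the strain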
Conditions: S. cerevisiae deletion strains, growth OD

Measured: normalized growth

CC(C)[N+](C)(CCC(C(N)=O)(c1ccccc1)c1ccccc1)C(C)C
inactive: locus YAL013W, strain DEP1, active compounds read low 1.01 | locus YAL021C, strain ccr4, active compounds read low 0.997 | locus YAL026C, strain drs2, active compounds read low 0.999 | locus YAL030W, strain snc1, active compounds read low 0.993 | locus YBL061C, strain skt5, active compounds read low 0.992 | locus YBR009C, strain hhf1, active compounds read low 0.994 | locus YBR021W, strain FUR4, active compounds read low 1 | locus YBR023C, strain chs3, active compounds read low 0.979 | locus YBR171W, strain sec66, active compounds read low 0.987 | locus YBR229C, strain ROT2, active compounds read low 1.01 | locus YBR231C, strain swc5, active compounds read low 0.991 | locus YBR279W, strain paf1, active compounds read low 0.97 | locus YCL011C, strain gbp2, active compounds read low 0.966 | locus YCL016C, strain dcc1, active compounds read low 0.953 | locus YCL029C, strain bik1, active compounds read low 1 | locus YCL061C, strain MRC1, active compounds read low 0.97 | locus YCL069W, strain vba3, active compounds read low 0.993 | locus YCR088W, strain abp1, active compounds read low 0.986 | locus YDL005C, strain med2, active compounds read low 0.996 | locus YDL035C, strain GPR1, active compounds read low 1.01 | locus YDL040C, strain nat1, active compounds read low 0.996 | locus YDL074C, strain BRE1, active compounds read low 1.01 | locus YDL101C, strain DUN1, active compounds read low 1.01 | locus YDL185W, strain tfp1, active compounds read low 0.996 | locus YDL192W, strain arf1, active compounds read low 1 | locus YDR001C, strain nth1, active compounds read low 0.987 | locus YDR069C, strain doa4, active compounds read low 1 | locus YDR101C, strain arx1, active compounds read low 0.999 | locus YDR137W, strain rgp1, active compounds read low 0.987 | locus YDR150W, strain NUM1, active compounds read low 1.01 | locus YDR159W, strain sac3, active compounds read low 0.997 | locus YDR162C, strain NBP2, active compounds read low 1 | locus YDR195W, strain ref2 1.02 | locus YDR297W, strain sur2, active compounds read low 0.991 | locus YDR318W, strain mcm21, active compounds read low 0.999 | locus YDR334W, strain swr1, active compounds read low 0.981 | locus YDR335W, strain msn5, active compounds read low 0.99 | locus YDR388W, active compounds read low 1 | locus YDR392W, strain spt3, active compounds read low 0.9 | locus YDR502C, strain sam2, active compounds read low 0.986 | locus YEL003W, strain gim4, active compounds read low 1.01 | locus YEL037C, strain rad23, active compounds read low 0.987 | locus YEL061C, strain CIN8 (second series), active compounds read low 0.988 | locus YEL061C, strain CIN8, active compounds read low 0.999 | locus YER015W, strain faa2, active compounds read low 0.995 | locus YER016W, strain bim1, active compounds read low 0.998 | locus YER110C, active compounds read low 1 | locus YER111C, strain swi4, active compounds read low 0.981 | locus YER155C, strain BEM2 (second series), active compounds read low 1 | locus YER155C, strain BEM2, active compounds read low 1.02 | locus YER167W, strain BCK2, active compounds read low 0.999 | locus YFR010W, strain ubp6, active compounds read low 0.986 | locus YGL078C, strain dbp3, active compounds read low 0.996 | locus YGL086W, strain mad1, active compounds read low 1 | locus YGL167C, strain pmr1, active compounds read low 0.989 | locus YGL173C, strain kem1, active compounds read low 0.998 | locus YGL227W, strain vid30, active compounds read low 0.98 | locus YGL240W, strain doc1, active compounds read low 1 | locus YGL248W, strain PDE1, active compounds read low 1 | locus YGL253W, strain hxk2, active compounds read low 0.983 | locus YGR135W, strain pre9, active compounds read low 0.978 | locus YGR252W, strain gcn5, active compounds read low 0.896 | locus YHR013C, strain ard1, active compounds read low 0.961 | locus YHR027C, strain rpn1, active compounds read low 0.997 | locus YHR030C, strain SLT2, active compounds read low 0.998 and 1 | locus YHR079C, strain IRE1 (second series), active compounds read low 0.998 | locus YHR079C, strain IRE1, active compounds read low 0.994 | locus YHR094C, strain hxt1, active compounds read low 0.995 | locus YHR129C, strain ARP1, active compounds read low 1.01 | locus YHR142W, strain chs7, active compounds read low 0.939 | locus YHR200W, strain rpn10, active compounds read low 1 | locus YIL066C, strain RNR3, active compounds read low 1.01 | locus YIL073C, strain SPO22, active compounds read low 0.988 | locus YIL125W, strain kgd1, active compounds read low 0.993 | locus YIR030C, strain dcg1, active compounds read low 1.02 | locus YJL092W, strain hpr5, active compounds read low 0.986 | locus YJL095W, strain BCK1 (second series), active compounds read low 0.988 | locus YJL095W, strain BCK1, active compounds read low 1.01 | locus YJL115W, strain asf1, active compounds read low 0.993 | locus YJL129C, strain trk1, active compounds read low 0.991 | locus YJL134W, strain LCB3, active compounds read low 1.02 | locus YJL154C, strain vps35, active compounds read low 1 | locus YJL164C, strain tpk1, active compounds read low 0.987 | locus YJL166W, strain qcr8, active compounds read low 0.972 | locus YJL168C, strain set2, active compounds read low 0.99 | locus YJL187C, strain SWE1 (second series), active compounds read low 1.01 | locus YJL187C, strain SWE1, active compounds read low 1 | locus YJR043C, strain POL32, active compounds read low 1.01 | locus YJR066W, strain TOR1, active compounds read low 0.943 | locus YKL009W, strain mrt4, active compounds read low 1 | locus YKL068W, active compounds read low 0.998 | locus YKL085W, strain MDH1 (second series), active compounds read low 0.995 | locus YKL085W, strain MDH1, active compounds read low 0.995 | locus YKL160W, strain elf1, active compounds read low 0.961 | locus YKL190W, strain CNB1, active compounds read low 0.98 | locus YKR001C, strain vps1, active compounds read low 0.997 | locus YKR026C, strain gcn3, active compounds read low 0.998 | locus YKR091W, strain srl3, active compounds read low 0.992 | locus YLL001W, strain dnm1, active compounds read low 0.96 | locus YLL026W, active compounds read low 0.99 | locus YLL041C, strain sdh2, active compounds read low 0.995 | locus YLR027C, strain aat2, active compounds read low 0.994 | locus YLR039C, strain RIC1, active compounds read low 1.07 | locus YLR058C, strain SHM2, active compounds read low 1.01 | locus YLR102C, strain apc9, active compounds read low 0.999 | locus YLR113W, strain HOG1, active compounds read low 1.04 | locus YLR221C, strain rsa3, active compounds read low 0.972 | locus YLR258W, strain gsy2, active compounds read low 0.98 | locus YLR262C, strain YPT6 (second series), active compounds read low 1 | locus YLR262C, strain YPT6, active compounds read low 1.03 | locus YLR268W, strain sec22, active compounds read low 0.987 | locus YLR320W, strain mms22, active compounds read low 0.971 | locus YLR330W, strain CHS5, active compounds read low 1.01 | locus YLR342W, strain FKS1 (second series), active compounds read low 1.02 | locus YLR342W, strain FKS1, active compounds read low 0.994 | locus YLR357W, strain rsc2, active compounds read low 0.971 | locus YLR370C, strain arc18, active compounds read low 0.975 | locus YLR371W, strain rom2, active compounds read low 0.981 | locus YLR384C, strain iki3, active compounds read low 0.991 | locus YLR418C, strain cdc73, active compounds read low 0.923 | locus YML016C, strain PPZ1, active compounds read low 1.01 | locus YML032C, strain rad52, active compounds read low 0.993 | locus YML120C, strain ndi1, active compounds read low 0.946 | locus YML124C, strain tub3, active compounds read low 0.993 | locus YMR058W, strain fet3, active compounds read low 0.998 | locus YMR078C, strain ctf18, active compounds read low 1 | locus YMR125W, strain sto1, active compounds read low 0.978 | locus YMR129W, active compounds read low 0.996 | locus YMR205C, strain PFK2, active compounds read low 0.974 | locus YMR223W, strain ubp8, active compounds read low 0.987 | locus YMR231W, strain pep5, active compounds read low 1 | locus YMR307W, strain GAS1, active compounds read low 0.9 | locus YNL067W, strain RPL9B, active compounds read low 0.997 | locus YNL071W, strain lat1, active compounds read low 0.983 | locus YNL128W, strain TEP1, active compounds read low 1.01 | locus YNL153C, strain GIM3, active compounds read low 1.01 | locus YNL183C, strain NPR1, active compounds read low 0.964 | locus YNL209W, strain ssb2, active compounds read low 0.986 | locus YNL233W, strain BNI4, active compounds read low 1.01 | locus YNL248C, strain rpa49, active compounds read low 0.992 | locus YNL250W, strain rad50, active compounds read low 0.987 | locus YNL271C, strain bni1, active compounds read low 1 | locus YNL298W, strain CLA4, active compounds read low 1 | locus YNL307C, strain MCK1, active compounds read low 0.988 | locus YNL322C, strain KRE1 (second series), active compounds read low 0.966 | locus YNR049C, strain mso1, active compounds read low 0.995 | locus YNR052C, strain pop2, active compounds read low 0.995 | locus YOL012C, strain htz1 0.833 | locus YOL147C, strain pex11, active compounds read low 1 | locus YOR001W, strain rrp6, active compounds read low 1.03 | locus YOR061W, strain CKA2, active compounds read low 1.01 | locus YOR069W, strain VPS5, active compounds read low 1.01 | locus YOR070C, strain gyp1, active compounds read low 1 | locus YOR080W, strain dia2, active compounds read low 1 | locus YOR083W, strain WHI5, active compounds read low 0.963 | locus YOR106W, strain vam3, active compounds read low 0.976 | locus YOR136W, strain idh2, active compounds read low 0.985 | locus YOR144C, strain elg1, active compounds read low 1 | locus YOR184W, strain ser1, active compounds read low 0.979 | locus YOR231W, strain MKK1, active compounds read low 0.972 | locus YOR265W, strain rbl2, active compounds read low 0.994 | locus YOR270C, strain vph1, active compounds read low 0.984 | locus YOR290C, strain snf2, active compounds read low 0.923 | locus YOR316C, strain cot1, active compounds read low 1.01 | locus YPL051W, strain arl3, active compounds read low 0.998 | locus YPL055C, strain LGE1, active compounds read low 0.991 | locus YPL078C, strain atp4, active compounds read low 0.974 | locus YPL106C, strain sse1, active compounds read low 0.961 | locus YPL240C, strain hsp82, active compounds read low 1 | locus YPL256C, strain CLN2, active compounds read low 1 | locus YPR119W, strain clb2, active compounds read low 0.991 | locus YPR141C, strain kar3, active compounds read low 0.993 | locus YPR163C, strain tif3, active compounds read low 0.998 | locus YPR167C, strain met16, active compounds read low 0.979 | strain wtn01, active compounds read low 0.98
